A selection: hits, their analogues and other compounds. The true share with any hit is near 3.3%.
TPT1 inhibitor: Candida albicans TPT1 enzyme inhibitors, primary screen, biochemical, fluorescence polarization; recombinant caTPT1, FP RNA substrate dephosphorylation; AID 1962, 2009; inhibition, % at 5 µM; tRNA 2'-phosphotransferase TPT1 (Candida albicans SC5314); 300,000 tested, 0.81% active;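 active means inhibition above the mean of all tested compounds plus 3 SD, set per screening campaign, cut at about 24% in these data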
CTSL1 counter: Fasciola hepatica cathepsin L1 inhibitors, primary screen, counter-screen for PFM18AAP inhibitor project, biochemical, QFRET, fluorogenic peptide substrate; recombinant F. hepatica cathepsin L1, Z-Leu-Arg-MCA fluorescence; inhibition, % at 5.96 µM; 300,000 tested, 0.49% active;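 active means inhibition above the mean of all tested compounds plus 3 SD, set per screening campaign, cut at about 17% in these data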
PHOSPHO1 inh: PubChem AID 1565 | Phosphoethanolamine/phosphocholine phosphatase (Homo sapiens), Q8TCT1 | 290,000 tested, 1.1% active | recombinant PHOSPHO1, absorbance phosphatase assay | inhibition, % at 13.3 µM; in the data active means inhibition above about 60%
Target sequence (Q8TCT1 whole entry, looked up): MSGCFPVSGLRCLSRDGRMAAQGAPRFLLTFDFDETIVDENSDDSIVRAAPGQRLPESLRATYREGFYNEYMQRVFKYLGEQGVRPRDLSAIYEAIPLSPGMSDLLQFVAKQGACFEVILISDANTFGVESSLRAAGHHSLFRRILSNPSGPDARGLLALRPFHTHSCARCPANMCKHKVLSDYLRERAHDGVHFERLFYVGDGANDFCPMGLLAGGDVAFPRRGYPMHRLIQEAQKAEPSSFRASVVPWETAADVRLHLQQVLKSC
Rpn11 block: Rpn11 (PSMD14) deubiquitinase inhibitors, primary screen, biochemical, fluorescence polarization, uHTS; 26S proteasome non-ATPase regulatory subunit 14 (Homo sapiens), O00487; human 26S proteasome, Ub4-pepOG fluorescence polarization; 20S core pre-blocked with epoxomicin; inhibition, % at 20 µM; 360,000 tested, 0.59% active;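 active means inhibition at 20 µM, scaled to each plate's controls, above about 33%, limit read from the data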
Target sequence (O00487 whole entry, looked up): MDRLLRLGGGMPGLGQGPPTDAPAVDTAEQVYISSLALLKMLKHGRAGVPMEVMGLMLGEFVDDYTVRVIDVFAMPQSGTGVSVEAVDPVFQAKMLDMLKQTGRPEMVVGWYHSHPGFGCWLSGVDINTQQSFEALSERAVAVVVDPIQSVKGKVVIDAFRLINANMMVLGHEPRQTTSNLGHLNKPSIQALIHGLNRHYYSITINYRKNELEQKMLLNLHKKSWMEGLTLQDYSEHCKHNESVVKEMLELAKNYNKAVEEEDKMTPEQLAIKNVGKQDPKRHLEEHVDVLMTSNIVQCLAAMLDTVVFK
NRP1-CendR mod: modulators of CendR peptide binding to NRP-1, primary screen, biochemical, fluorescence polarization, uHTS; inhibition, % at 25 µM; FAM-RPARPAR peptide binding to NRP-1; Neuropilin-1 (Homo sapiens), O14786; 360,000 tested, 0.85% active;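 active means inhibition or corrected inhibition above about 18%, plus a signal ratio from 0.5 to 1.5, limit read from the data, passing the limit was not always enough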
HNF4A DNA FP: change in binding of human HNF4A to DNA, primary screen, biochemical, fluorescence polarization, FITC-DNA; Hepatocyte nuclear factor 4-alpha (Homo sapiens), P41235; 1 h; activity change, % at 10 µM; 360,000 tested, 0.3% active; AID 1224865, 2016; in the data active means activity change above about 30%, passing the limit was not always enough
Each line names hits and unclear results; the compound was inactive in the other large screens.

CCOc1ccc(/C=c2\sc3nc(-c4ccco4)nn3c2=O)cc1OCC	none
CSc1c(C#N)c(N)c(C#N)c2c1COC(C)(C)C2	CTSL1 counter 17
CCOC(=O)C1CCN(C(c2cc3c(C)ccc(C)c3[nH]c2=O)c2nnnn2C2CCCCC2)CC1 (centres undefined)	PHOSPHO1 inh 74
COc1cc(C(=O)NCC(=O)Nc2ccc(F)c(F)c2)ccc1OCC(=O)N1CCOCC1	CTSL1 counter 20 (no result: PHOSPHO1 inh)
Clc1ccccc1NN(Cc1ccccn1)c1ccccc1Cl	none (no result: TPT1 inhibitor, CTSL1 counter, PHOSPHO1 inh)
O=c1[nH]c(-[n+]2ccccc2)c(/C=N/NC([S-])=Nc2ccccc2)s1	none
COCCNc1c2c(nc3c(-c4ccccc4)c(C)nn13)CCC2	NRP1-CendR mod 27.6
CCOc1ccc(NC(=O)CN2CCc3ccccc3C2)cc1	none
O=C1CSC(=S)N1c1ccccc1	none (no result: TPT1 inhibitor, CTSL1 counter, PHOSPHO1 inh)
O=C(CSc1nnc(-c2ccccn2)n1Cc1ccco1)c1ccccc1	none
CC(C)C(=O)N1CCC2(CC1)Oc1ccc(F)cc1C(=O)C21CC(c2ccc(Cl)cc2)=NO1 (centres undefined)	NRP1-CendR mod 25.1
Cc1nc(NCC(c2ccccc2)N(C)C)c2c(C)c(C)sc2n1 (centres undefined)	none
O=C(O)c1ccccc1SCC(=O)N1CCCCC1	NRP1-CendR mod 27.6
O=C(CSc1nnc(CN2CCOCC2)n1-c1ccc(Cl)cc1)Nc1cc(Cl)ccc1O	NRP1-CendR mod 20.7
CCOC(=O)c1cc(-c2ccccc2)sc1NC(=O)C(C)Sc1nnc(C)s1 (centres undefined)	none
Cc1ccc(C(=O)Nn2cnnc2)cc1[N+](=O)[O-]	NRP1-CendR mod 26 (no result: PHOSPHO1 inh)
Cc1ccc(S(=O)(=O)CNC(=S)c2ccc3ccccc3c2)cc1	PHOSPHO1 inh 86
Cn1c2ccccc2c2cc(C(=O)NNC(=O)CCl)sc21	CTSL1 counter 94
Cc1ccccc1SCCNC(=O)c1ccccc1Br	PHOSPHO1 inh 60
O=C(NC1CCCN(Cc2ccc(Cl)cc2)C1)c1c(F)cccc1F (centres undefined)	CTSL1 counter 28
Cc1cccc(NC(=O)CCS(=O)(=O)c2cccc3nonc23)c1C	none
COc1cccc(CNC(=O)CCCN2C(=O)C(c3ccccc3)Oc3cccnc32)c1OC (centres undefined)	none
CC(=NCc1ccncc1)C1=C(O)c2ccccc2C1=O	PHOSPHO1 inh 64.0 (no result: TPT1 inhibitor, CTSL1 counter, Rpn11 block, NRP1-CendR mod, HNF4A DNA FP)
CCOC(=O)c1cc2nc(-c3ccccc3)cc(C)n2n1	none
O=C(COC(=O)CNC(=O)C1CCCCC1)Nc1ccc(Cl)cc1F	CTSL1 counter 34
CC(/C=C/c1ccccc1)=N\NC(=O)CCc1ccccc1	NRP1-CendR mod 24
O=C(Cn1c(NCCCCl)nc2ccccc21)c1ccccc1	NRP1-CendR mod 31 (no result: TPT1 inhibitor, CTSL1 counter, PHOSPHO1 inh)
O=C(CSc1ncccn1)N1CCN(C(c2ccccc2)c2ccccc2)CC1	PHOSPHO1 inh 85.8
COc1cc(/C=N/S(=O)(=O)CCc2ccccc2)cc(OC)c1O	NRP1-CendR mod 39
COC(C[C@@H](O)C[C@H](O)[C@@H](C)OCc1ccccc1)OC	NRP1-CendR mod 20.9 (no result: TPT1 inhibitor, CTSL1 counter)
CC1(C(=O)CSc2ncn[nH]2)CCC(=O)O1 (centres undefined)	PHOSPHO1 inh 93 (no result: Rpn11 block, NRP1-CendR mod, HNF4A DNA FP)
O=S(=O)(CCN1CCSCC1)c1ccccc1	none
O=C(COC(=O)CCNS(=O)(=O)c1ccc(Cl)cc1)NCc1ccccc1	none (no result: TPT1 inhibitor, CTSL1 counter, PHOSPHO1 inh)
COc1ccc(OC)c(C(O)c2ncc(-c3cccc4ccccc34)[nH]2)c1 (centres undefined)	none (no result: TPT1 inhibitor, CTSL1 counter, PHOSPHO1 inh)
COc1ccc(CNC(=O)C[C@H]2C[C@H](C(=O)N3CCCCC3)[C@@]3(C)c4[nH]c5ccc(Cl)cc5c4CCN3C2=O)cc1OC	none (no result: TPT1 inhibitor, CTSL1 counter, PHOSPHO1 inh)
Cn1nc(-c2ccc(Cl)cc2)nc2c(=O)n(C)c(=O)nc1-2	CTSL1 counter 113 (no result: Rpn11 block, NRP1-CendR mod, HNF4A DNA FP)
CCOC(=O)C(C(=O)Nc1ccccn1)C1CCCCC1 (centres undefined)	PHOSPHO1 inh 70
Cc1nn(C(=O)c2c(-c3ccccc3)noc2C)c(C)c1N=Nc1cc(C(F)(F)F)cc(C(F)(F)F)c1	none
COc1ccc(-n2nc3cc(C)c(NC(=O)C(C)C)cc3n2)cc1	none (no result: TPT1 inhibitor, CTSL1 counter, Rpn11 block, NRP1-CendR mod, HNF4A DNA FP)
Cc1nc(Nc2ccccc2)sc1C(=O)Nc1ccccc1	none
CCc1ccc2c(COC(=O)C3CSC4(C)CCC(=O)N34)cc(=O)oc2c1 (centres undefined)	none (no result: TPT1 inhibitor, CTSL1 counter, PHOSPHO1 inh)
CCc1ccc(C(=O)NNc2cc(Cl)cc(Cl)c2)cc1	none
CCCCOc1ccc(CSc2nc(C)[nH]c2[N+](=O)[O-])cc1[N+](=O)[O-]	PHOSPHO1 inh 60.8
Cc1ccccc1CC(=O)N1CCCc2ccccc21	none
CCOC(=O)Cc1cnc(NC(=O)NC(C(=O)OCC)(c2ccccc2)C(F)(F)F)s1 (centres undefined)	NRP1-CendR mod 37
Cc1cccc(N(CC(=O)NC(C)(C)C)C(=O)CCC(=O)Nc2ccccn2)c1	CTSL1 counter 18
O=C(NC1CCCN(Cc2ccc(Cl)cc2)C1)C1CCC1 (centres undefined)	none
COC(=O)c1cc(C#N)c(N2CCN(C)CC2)nc1C	none
Cc1cc2n(n1)C(c1sccc1C)Nc1ccccc1-2 (centres undefined)	none
Cc1cc(NC(=O)CCC(=O)N(c2cccc(F)c2)C(C(=O)NC2CCCC2)c2ccccc2)no1 (centres undefined)	NRP1-CendR mod 26
COc1ccc(S(=O)(=O)N2CC3C4C=CC(C4)C3C2)cc1 (centres undefined)	none
CCNc1ccc(S(=O)(=O)N(C)C)cc1NCC(=O)Nc1ccccc1Cl	none
CCN(CC)c1ccc(NC2CC(=O)N(CCc3ccc(OC)cc3)C2=O)cc1 (centres undefined)	HNF4A DNA FP 57.2 (not shown: Rpn11 block)
Cn1c(=O)oc2cc(S(=O)(=O)Nc3ccccc3O)ccc21	NRP1-CendR mod 35 (no result: TPT1 inhibitor, CTSL1 counter)
COc1ccc(/C=C2\N=C(c3ccccc3Cl)NC2=O)cc1	none (no result: TPT1 inhibitor, CTSL1 counter)
CC(C(=O)O)N1C(=O)CSC1=S (centres undefined)	HNF4A DNA FP 88
CC(C)C[C@H](N)c1nnc(S(=O)(=O)Cc2cccc(F)c2)o1	CTSL1 counter 72.3
CCCCn1c(SCC(=O)NC2CC(C)(C)NC(C)(C)C2)nc2cc(S(N)(=O)=O)ccc21	none
CN(CCc1ccccn1)Cc1ccc(Cl)cc1Cl	none
Cc1ccc(S(=O)(=O)CCC(=O)OCc2cc(C)ccc2C)cc1	NRP1-CendR mod 27 (no result: PHOSPHO1 inh)

Screening data deposited in PubChem BioAssay by several laboratories.
